# Data taken from the supplement of paper PMC10646978.
# ± gives the standard deviation.
# How the values were obtained:
# Details in all cases: modulator concentration 10 µM
# [1] = tested on: RAW-Dual (murine macrophage reporter line); experiment: NF-kB reporter (SEAP) activity fold change vs agonist alone; higher = enhanced NF-kB activity
# Method in brief: (§1)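 RAW-Dual murine macrophage reporter cells were plated at 50 000 per well in 384-well plates, pin-transferred compound to 10 μM final, and pre-incubated for 1 hour at 37 °C before a PRR agonist was added and the cells incubated overnight. NF-κB activity was read from supernatant SEAP with QUANTI-Blue at 620 nm absorbance, and IRF activity from Lucia luciferase with QUANTI-Luc by luminescence. Each signal was expressed as fold change by dividing by the mean agonist-only control on the same plate. Two replicate plates were averaged, with errors obtained by propagation.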
# [2] = tested on: RAW-Dual (murine macrophage reporter line); experiment: IRF reporter (Lucia luciferase) activity fold change vs agonist alone; higher = enhanced IRF activity
# Method in brief: as §1
# [3] = tested on: RAW-Dual (murine macrophage reporter line); experiment: viability score (confluency relative to resting cells, overnight) (fraction); higher = more viable, active = viable (0.7 or more)
# Method in brief: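 Two confluency masks, generated with IncuCyte software over all imaged wells, were applied to IncuCyte images of RAW-Dual macrophages. The cells, in 384-well plates, had been exposed overnight to 10 μM final compound. The viability score is confluency as a fraction of resting cells, and a compound met the cutoff only with both masks above 70% of resting cells.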
# [4] = agonist: CpG ODN 1826 0.5 ug/mL
SMILES,"NF-kB reporter [1, 4]",NF-kB reporter ([1]; agonist: LPS 0.1 ug/mL),NF-kB reporter ([1]; agonist: MPLA […]),IRF reporter ([2]; agonist: 3'3'-cGAMP 10 ug/mL),IRF reporter ([2]; agonist: LPS 0.1 ug/mL),IRF reporter ([2]; agonist: MPLA […]),viability score [3]
CCOC(=O)C1=C(C)NC(C)=C(C(=O)OC)C1c1cccc([N+](=O)[O-])c1 (configuration not stated),0.706 ± 0.055,0.763 ± 0.088,0.859 ± 0.076,1.02 ± 0.049,1.44 ± 0.098,1.37 ± 0.11,0.985 (active)
Cc1nc2sccn2c(=O)c1CCN1CCC(=C(c2ccc(F)cc2)c2ccc(F)cc2)CC1,0.91 ± 0.1,1 ± 0.061,0.901 ± 0.053,0.92 ± 0.056,1.12 ± 0.18,1.01 ± 0.15,1 (active)
CC(C)NC[C@H](O)COc1ccc(CCOCC2CC2)cc1.Cl,1.15 ± 0.1,1.07 ± 0.16,1.11 ± 0.037,0.871 ± 0.11,0.987 ± 0.09,0.868 ± 0.12,1 (active)
COC(=O)C1=C(C)NC(C)=C(C(=O)OCCN(C)Cc2ccccc2)C1c1cccc([N+](=O)[O-])c1 (configuration not stated),0.317 ± 0.079,0.753 ± 0.06,0.72 ± 0.05,0.324 ± 0.028,1.14 ± 0.24,1.15 ± 0.12,0.982 (active)
Cc1ccc(NC(=O)CSc2nc3ccccc3[nH]2)cc1.Cl,1.28 ± 0.37,1.15 ± 0.1,1.02 ± 0.068,0.764 ± 0.036,1.19 ± 0.13,1.42 ± 0.16,0.388 (inactive)
O=C(NCCSC1CCOCC1)c1ccc(Cl)s1,1.21 ± 0.069,0.992 ± 0.1,1.02 ± 0.036,0.898 ± 0.055,1.03 ± 0.054,1.13 ± 0.14,1 (active)
COC(CNS(=O)(=O)Cc1ccccc1)c1ccc(Cl)s1 (configuration not stated),0.959 ± 0.056,1.02 ± 0.084,0.922 ± 0.052,1.24 ± 0.1,1.12 ± 0.071,1.16 ± 0.35,0.639 (inactive)
CC[C@@H]([C@H](C)O)n1ncn(-c2ccc(N3CCN(c4ccc(OC[C@@H]5CO[C@@](Cn6cncn6)(c6ccc(F)cc6F)C5)cc4)CC3)cc2)c1=O,0.947 ± 0.14,0.893 ± 0.068,1.07 ± 0.1,1.1 ± 0.055,1.18 ± 0.091,1.36 ± 0.12,1.02 (active)
CSc1ccc(C2Nc3ccccc3-c3nnc(SCc4ccc(C)cc4)nc3O2)cc1 (configuration not stated),0.817 ± 0.094,0.952 ± 0.047,1.19 ± 0.1,0.877 ± 0.058,1.08 ± 0.091,1.18 ± 0.14,1.01 (active)
N#CC(=Cc1ccc(-c2ccc(Cl)cc2)o1)C(N)=O,0.783 ± 0.062,0.875 ± 0.14,1.13 ± 0.1,1.07 ± 0.049,1.43 ± 0.1,1.63 ± 0.18,1.02 (active)
Cc1ccc(C(=O)c2ccc(CC(=O)O)n2C)cc1,0.949 ± 0.071,1.01 ± 0.064,1.02 ± 0.048,0.995 ± 0.086,0.993 ± 0.1,1.02 ± 0.092,1 (active)
COc1ccc(C2Oc3cc(OC)cc(OC)c3CC2O)cc1 (configuration not stated),1.01 ± 0.24,1.01 ± 0.07,1.81 ± 0.81,0.881 ± 0.057,1.12 ± 0.27,1.04 ± 0.1,1.01 (active)
Cc1ccc(C)n1-c1ccc(C(=O)OCC(=O)c2ccc([N+](=O)[O-])cc2)cc1,0.888 ± 0.071,0.845 ± 0.054,1.31 ± 0.42,0.666 ± 0.044,1.1 ± 0.064,1.01 ± 0.14,0.976 (active)
N#Cc1nc(-c2ccc(COc3ccccc3)o2)oc1N1CCc2ccccc2C1,0.987 ± 0.049,1.13 ± 0.089,0.896 ± 0.05,0.964 ± 0.078,1 ± 0.16,0.989 ± 0.38,1.01 (active)
CCCCCc1ccc(-c2ccc(-c3noc(-c4ccc(CCCC)cc4)n3)cc2)cc1,0.969 ± 0.08,0.97 ± 0.07,0.914 ± 0.086,0.94 ± 0.067,1.32 ± 0.25,1.45 ± 0.31,1.01 (active)
COc1cccc2c1C(=O)c1c(O)c3c(c(O)c1C2=O)C[C@@](O)(C(=O)CO)C[C@@H]3O[C@H]1C[C@H](N)[C@H](O)[C@H](C)O1.Cl,0.0942 ± 0.012,0.0784 ± 0.0047,0.178 ± 0.036,0.101 ± 0.014,0.0915 ± 0.01,0.127 ± 0.024,0.372 (inactive)
NS(=O)(=O)c1ccc2c(c1)CCCC2,0.512 ± 0.11,0.806 ± 0.22,0.661 ± 0.15,0.932 ± 0.057,0.925 ± 0.073,0.957 ± 0.3,0.863 (active)
Clc1ccc(Nc2nnc(Cc3ccncc3)c3ccccc23)cc1 [Prestw-1358],0.987 ± 0.056,1.07 ± 0.069,0.85 ± 0.07,0.785 ± 0.028,1.08 ± 0.069,1.1 ± 0.11,0.997 (active)

SMILES,"NF-kB reporter [1, 4]",NF-kB reporter ([1]; agonist: LPS 0.1 ug/mL),NF-kB reporter ([1]; agonist: MPLA […]),IRF reporter ([2]; agonist: 3'3'-cGAMP 10 ug/mL),IRF reporter ([2]; agonist: LPS 0.1 ug/mL),IRF reporter ([2]; agonist: MPLA […]),viability score [3]
CC(=O)Nc1ccc(C(=O)Nc2ccccc2)c(NC(C)=O)c1,1.11 ± 0.088,0.852 ± 0.14,1.09 ± 0.051,0.726 ± 0.035,0.875 ± 0.087,0.747 ± 0.071,0.997 (active)
CCn1cc(C(=O)NN)c(=O)c2cc(F)c(N3CCCCCC3)cc21,0.966 ± 0.076,0.98 ± 0.091,0.979 ± 0.12,0.965 ± 0.035,1.29 ± 0.11,1.19 ± 0.12,1.01 (active)
Cc1ccc(C=NN=C(c2ccccc2)c2ccccc2)o1,0.796 ± 0.061,0.988 ± 0.076,1.05 ± 0.15,0.61 ± 0.028,0.975 ± 0.098,1.07 ± 0.2,1.02 (active)
CN(C)Cc1ccc(S(=O)(=O)n2ccc(/C=C/C(=O)NO)c2)cc1,0.517 ± 0.028,0.946 ± 0.11,1.25 ± 0.12,1.3 ± 0.12,1.49 ± 0.18,1.6 ± 0.36,0.334 (inactive)
O=C(CCC(=O)NN=Cc1ccc(O)cc1)NN=Cc1ccc(O)cc1,0.915 ± 0.073,0.963 ± 0.062,0.947 ± 0.036,0.973 ± 0.12,0.974 ± 0.04,0.787 ± 0.085,1 (active)
O=C(Nc1ccc([N+](=O)[O-])cc1Cl)c1ccc([N+](=O)[O-])cc1,0.961 ± 0.083,1.07 ± 0.069,0.937 ± 0.06,0.937 ± 0.032,1.48 ± 0.11,1.23 ± 0.3,1.01 (active)
CS(=O)(=O)C1CCN(C(=O)C2(c3ccccc3)CCOCC2)C1 (configuration not stated),0.986 ± 0.11,1.04 ± 0.083,0.927 ± 0.047,0.977 ± 0.068,1 ± 0.087,1.03 ± 0.33,1.02 (active)
Cc1ccc(C)c(NC(=O)CCN2CCN(C=O)CC2)c1,0.822 ± 0.17,0.905 ± 0.088,0.967 ± 0.079,0.962 ± 0.045,1.27 ± 0.37,1.33 ± 0.18,0.979 (active)
Cl.NCCCC(N)(C(=O)O)C(F)F.O (configuration not stated),1.06 ± 0.25,1.09 ± 0.065,1.2 ± 0.18,0.922 ± 0.035,1.3 ± 0.15,1.19 ± 0.15,0.994 (active)
Fc1ccc(CN2CCc3c([nH]c4ccccc34)C2)cc1,0.756 ± 0.07,0.707 ± 0.059,1.4 ± 0.12,0.64 ± 0.039,0.974 ± 0.091,2.77 ± 0.34,0.126 (inactive)
CC12CCC(CC1)C(C)(C)O2,1.17 ± 0.28,1.05 ± 0.14,0.968 ± 0.074,0.956 ± 0.033,1.21 ± 0.15,1.15 ± 0.12,0.994 (active)
O=C(NC(=S)Nc1ccc2[nH]c(=O)[nH]c2c1)c1ccc(F)cc1,0.943 ± 0.095,1.03 ± 0.066,0.933 ± 0.064,0.927 ± 0.032,1.26 ± 0.13,1.05 ± 0.16,1.01 (active)
COc1cccc(-c2csc(NC(=O)C3CC3)n2)c1,1.16 ± 0.19,1.44 ± 0.11,1.31 ± 0.17,1.19 ± 0.053,1.26 ± 0.26,1.35 ± 0.14,1 (active)
O=C(NC(=S)NNc1ccccc1)c1cc2ccccc2oc1=O,1.08 ± 0.23,1.16 ± 0.15,1.03 ± 0.11,0.861 ± 0.022,1.23 ± 0.16,1.12 ± 0.2,0.999 (active)
Cc1ccc(C(=O)NC(=S)Nc2nc(-c3cccc([N+](=O)[O-])c3)cs2)cc1C,1.02 ± 0.12,0.98 ± 0.16,0.977 ± 0.036,0.931 ± 0.17,1.08 ± 0.094,1.12 ± 0.13,1 (active)
N=C(N)NCCN1CCCCCCC1.O=S(=O)(O)O,1.25 ± 0.3,1.11 ± 0.088,1.24 ± 0.26,0.929 ± 0.032,1.27 ± 0.14,1.24 ± 0.12,0.993 (active)
CCCCCCCC(O)CC(CC1CCCCC1)C(=O)NN (configuration not stated),0.721 ± 0.056,0.912 ± 0.074,0.977 ± 0.093,0.88 ± 0.062,1.19 ± 0.22,1.28 ± 0.28,1.02 (active)
CN(C)CC/C=C1\c2ccccc2COc2ccccc21.Cl,0.888 ± 0.038,1.06 ± 0.15,1.36 ± 0.096,0.434 ± 0.02,0.73 ± 0.14,0.876 ± 0.3,1.01 (active)
